TDP1 cell CPT: growth inhibition of DT40 Tdp1-/-;hTDP1 cells with camptothecin (screen for TDP1 inhibitors); chicken DT40 Tdp1-/-;hTDP1 cells + 20 nM CPT, ATP luminescence, 48 h; Potency, µM (titrated, usually from 46.2 µM), without a hit: at the top dose activity change, negative = growth inhibition, usual class: inhibitors; 420,000 tested, 12% active; further: nearly all actives have a fitted effect of over 55% in size
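Chicken DT40 Tdp1-/- cells stably complemented with human TDP1 were seeded at 400 cells/well in medium containing 20 nM camptothecin, exposed to pin-transferred compounds, and grown at 37 °C for at least 48 hr. Viability was read as ATP luminescence.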
DT40 TDP1 no CPT: qHTS for Inhibitors of human tyrosyl-DNA phosphodiesterase 1 (TDP1): qHTS in cells in absence of CPT; DT40 Tdp1-/- hTDP1 cells, no CPT, ATP luminescence, 48 h; Potency, µM (highest dose often 46.2 µM), for inactives: at the top dose activity change, negative = growth inhibition, usual class: inhibitors; 420,000 tested, 15% active; further: nearly all actives have a fitted effect of over 55% in size
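Chicken DT40 Tdp1-/- cells complemented with human TDP1, screened without camptothecin (DMSO vehicle only), 400 cells/well. Compounds pin-transferred, cells incubated at 37 °C for at least 48 hr. Growth read as ATP-dependent luminescence (CellTiter-Glo, 30 min at RT).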
PLK1 PBD inh: blocks phosphopeptide binding to human PLK1 polo-box domain | P53350 | Plk1 PBD binding of FITC phosphopeptide, fluorescence polarization | Potency, µM, for the others: max response, negative = inhibition, actives largely listed as inhibitors | 360,000 tested, 2.8% active; further: series mostly up to about 57 µM; nearly all actives have a fitted effect of over 65% in size
VDR inh: inhibitors of human vitamin D receptor | AID 504847 | Potency, µM, inactives show max response, negative = inhibition, usual class: inhibitors | 400,000 tested, 0.93% active | P11473 | VDR-SRC2-3 peptide fluorescence polarization, 2 h
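FP read-out; VDR + SRC2-3 coactivator peptide; 23 nl compound by pintool; 2 h RT incubation; reagents held at 4 deg C, protected from light.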
TDP1 inh: blocks human tyrosyl-DNA phosphodiesterase 1; Q9NUW8; recombinant TDP1, AlphaScreen DNA substrate cleavage; Potency, µM (series often up to 130 µM), for inactives: top-dose activity change, negative = inhibition, usual class: inhibitors; 350,000 tested, 0.28% active; AID 485290; further: nearly all actives have a fitted effect of over 40% in size
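Here, a 5' biotin and 3' phosphotyrosine-FITC DNA oligonucleotide reports Tdp1 activity: intact substrate bridges AlphaScreen beads, while cleavage leaves a 3' phosphate and drops signal. All incubations at room temperature.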
KAT2A inh: blocks human GCN5L2 histone acetyltransferase; Q92830; GCN5L2 HAT assay, ThioGlo1 CoA-SH fluorescence; Potency, µM (series often up to 58.9 µM), without a hit: at the highest dose activity change, negative = inhibition, hits mostly inhibitors; 390,000 tested, 0.21% active; AID 504327
Target sequence (Q92830 whole entry, looked up): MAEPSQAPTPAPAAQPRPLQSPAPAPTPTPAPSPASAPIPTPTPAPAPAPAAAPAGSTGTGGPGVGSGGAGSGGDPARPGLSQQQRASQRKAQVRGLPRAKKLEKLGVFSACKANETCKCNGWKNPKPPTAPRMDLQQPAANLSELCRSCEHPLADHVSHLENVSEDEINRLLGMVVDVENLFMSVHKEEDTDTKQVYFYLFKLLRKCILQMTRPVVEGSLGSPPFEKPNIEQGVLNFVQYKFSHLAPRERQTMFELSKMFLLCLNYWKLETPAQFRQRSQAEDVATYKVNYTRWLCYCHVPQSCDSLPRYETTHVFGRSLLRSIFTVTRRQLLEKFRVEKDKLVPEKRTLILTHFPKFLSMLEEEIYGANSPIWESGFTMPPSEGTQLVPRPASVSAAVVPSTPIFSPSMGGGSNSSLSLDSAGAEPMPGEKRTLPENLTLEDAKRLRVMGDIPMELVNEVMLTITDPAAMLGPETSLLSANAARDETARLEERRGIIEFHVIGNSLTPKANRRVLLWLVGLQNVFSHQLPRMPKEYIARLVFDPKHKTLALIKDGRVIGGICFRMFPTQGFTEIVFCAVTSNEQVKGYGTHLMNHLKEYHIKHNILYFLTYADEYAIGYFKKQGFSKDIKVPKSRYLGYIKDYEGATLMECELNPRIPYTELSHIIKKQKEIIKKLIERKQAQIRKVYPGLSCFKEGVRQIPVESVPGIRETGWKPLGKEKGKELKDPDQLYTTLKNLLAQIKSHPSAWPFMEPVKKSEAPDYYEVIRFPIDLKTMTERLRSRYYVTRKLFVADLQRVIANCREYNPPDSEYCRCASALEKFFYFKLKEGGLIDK
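GCN5L2 (20nM final) in 50mM HEPES, 0.1mM EDTA pH 7.5, 0.01% Tween-20 was preincubated 15 min at room temperature with compound, then given ThioGlo1 (50uM), H3(1-25) peptide (75uM) and acetyl-CoA (70uM); CoA-thiol fluorescence (Ex340/Em540) was read at 0 and 20 min.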
The depositor's hits bear a star; ? = inconclusive; . = no result shown; [ ] = dose if it differs, or a comment. Only some compounds are listed: those with a hit (about 18% of all), similar ones and a draw of the others. The call rests on the fitted dose curve; in most records, active means well fitted curve in the direction sought with a large enough effect; inconclusive means small, poorly fitted or top-dose-only effect, or another doubt; inactive means no such curve, though single readings can be large; an effect the other way counts as inactive or inconclusive. On the % scale 0 is the no-effect control and ±100 the full control effect; potency means the concentration at half of the fitted maximal effect.

SMILES	TDP1 cell CPT	DT40 TDP1 no CPT	PLK1 PBD inh	VDR inh	TDP1 inh	KAT2A inh
O=C(Nc1cc(Oc2ccccc2)cc([N+](=O)[O-])c1)C12CC3CC(C1)CC(n1cnc(Cl)n1)(C3)C2	?	?	-5%	-3%	5%	-13%
CCN(CC)C(=O)c1cccc(C)c1	0%	9%	-8%	1%	10%[56.1 µM]	-1%
COc1ccc(Br)cc1C1C2C=CCCC2(C)C(=O)N1Cc1ccccc1 (configuration not stated)	.	.	.	-27%	1%	.
FCCCOc1ccc(-c2nccc(-c3ccccn3)n2)cc1	-20%	-30%	-11%	1%	.	-12%
O=C(O)c1ccc(/C=N\Nc2ccc(S(=O)(=O)N3CCOCC3)cc2[N+](=O)[O-])cc1	-12%	11%	0%	-14%	4%	-3%
CC(NC(=O)Cn1cc(C(=O)C2CC2)c2ccccc21)c1ccccc1 (configuration not stated)	?	-21%	30µM*	-24%	3%	-17%
O=C(O)/C=C/c1ccc([N+](=O)[O-])o1	-2%	-28%	?	2%	32µM*	-8%
COc1cccc(-c2nnc(NC(=O)c3ccc(S(=O)(=O)N4CCOCC4)cc3)o2)c1	23µM*	12µM*	1%	4%	15%	-7%
Cc1ccc(-c2cc(C(=O)N3CCN(S(=O)(=O)c4ccc(Br)s4)CC3)[nH]n2)c(C)c1	12µM*	18µM*	.	10%	2%	-9%
Nc1nnc(SC2CCCC2)s1	?	?	27µM*	?	-3%	0%
COc1ccc(N(C(=O)c2ccccc2F)S(=O)(=O)c2ccc3c(c2)n(C)c(=O)n3C)cc1	11%	-4%	.	0%	5%	-2%
CCCOc1ccc(C2C(=O)N(C3CCCCCC3)CC(=O)N2Cc2ccc(OC)cc2)cc1OC (configuration not stated)	?	23µM*	.	-4%	5%	-12%
O=c1[nH]c2ccccc2cc1-c1nnn(-c2ccccc2)n1	16µM*	?	-14%	?	.	.
CCOC(=O)C1CC(CN2C(=O)c3ccccc3C2=O)OC1=O (configuration not stated)	0%	-34%	-9%	-6%	.	.
CCOC(=O)c1cnc(Nc2nc3ccccc3o2)nc1CSc1nnc(C)s1	3.3µM*	2.6µM*	-16%	11%	.	.
COc1ccccc1CNC(=O)CC(NS(=O)(=O)c1ccc(C)cc1)c1ccco1 (configuration not stated)	?	?	27µM*	?	7%	-27%
COc1cccc(CN2CCCCC2C(=O)O)c1 (configuration not stated)	15%	-2%	-8%	-7%	5%	-8%
Cc1cccc(NC(=S)NC(=O)/C=C/c2ccco2)c1	3.3µM*	?	?	?	8%	-7%
CCn1cc(C(=O)OCC(=O)OC2CC(C)CCC2C(C)C)c(=O)c2ccc(C)nc21 (configuration not stated)	18µM*	?	-5%	-19%	3%	-22%
O=C1c2ccccc2C(=O)C12OC2c1ccc(Cl)cc1Cl (configuration not stated)	5.2µM*	9.2µM*	-27%	89µM*	-3%	2%
CCCCOc1ccc(CC(=O)N(C)OC)cc1	-4%	-29%	.	.	.	.
CCCCN1C(=O)C(O)(c2c(C)[nH]c3ccccc23)c2ccccc21 (configuration not stated)	5.8µM*	5.8µM*	.	2%	5%	1%
O=C(NCC(c1ccco1)N1CCc2ccccc2C1)C(=O)Nc1ccccc1F (configuration not stated)	-55%	-82%	-1%	-15%	0%	-19%
CCC1=C2CC[C@H]3C(=O)N(c4ccccc4)C(=O)[C@H]3[C@H]2[C@@]2(Cc3ccccc3)C(=O)N(CC(=O)OC)C(=O)N2C1=O	.	.	.	.	7%	.
CCN(CC)S(=O)(=O)c1cc(NC(=O)Cc2ccc(S(=O)(=O)N3CCOCC3)s2)ccc1Cl	21µM*	13µM*	1%	6%	.	.
SMILES	TDP1 cell CPT	DT40 TDP1 no CPT	PLK1 PBD inh	VDR inh	TDP1 inh	KAT2A inh
CC(=O)NC(=C(Cl)Cl)S(=O)(=O)c1ccccc1	12µM*	8.2µM*	-10%	9%	6%	-1%
Nc1nc(SCC(=O)Nc2cc(Cl)c(Cl)cc2Cl)n[nH]1	-21%	?	-2%	-5%	0%	-1%
O=C(C1CCCN(S(=O)(=O)c2cccc3nonc23)C1)N1CCC(Cc2ccccc2)CC1 (configuration not stated)	21µM*	18µM*	0%	23%	3%	.
CC(C)(C)OC(=O)N1CCC[C@H]1C(=O)N1CCC[C@H]1C(=O)NCc1ccncc1	-17%	-11%	-6%	.	.	.
COc1ccc(C2=NCC(CSc3nnc(-c4ccc5c(c4)OCO5)o3)S2)cc1 (configuration not stated)	?	?	0%	-9%	6%	-7%
CCCCNC(=O)CC1NCCNC1=O (configuration not stated)	0%	0%	-9%	-15%	1%	-8%
Cc1ccccc1NC1=NC2(CCCC2)N=C(N)N1	-14%	6%	-6%	-21%	8%	-3%
CN(Cc1ccccc1)C(=O)c1ccc(CSc2nc3cccnc3n2Cc2ccccc2)cc1	12µM*	?	.	9%	7%	-10%
O=C(c1ccc(N2C(=O)C3C4c5ccccc5C(c5ccccc54)C3C2=O)cc1)N1CCOCC1 (configuration not stated)	2%	-19%	-3%	-1%	4%	2%
O=C1C(c2ccc(F)cc2)N(CCc2ccccc2)C(=O)CN1C1CCCCC1 (configuration not stated)	?	?	.	17%	0%	-10%
CCCOP(=O)(c1ccc(N(C)C)cc1)C(O)c1ccc(N(C)C)cc1 (configuration not stated)	-1%	-18%	-7%	0%	.	-4%
O=C(Cc1nnc(-c2cc3ccccc3[nH]2)o1)Nc1cc(C(F)(F)F)ccc1Cl	.	.	.	.	-4%	.
COc1ccc(-c2nnc(CSc3nc4ccccc4c(=O)n3CC3CCCO3)o2)cc1OC (configuration not stated)	?	23µM*	-6%	1%	.	-4%
CSCCC(NS(=O)(=O)c1ccc2c(c1)OCCO2)C(=O)N(C)Cc1ccc(C)cc1 (configuration not stated)	?	15µM*	1%	-20%	6%	-3%

Screening results: PubChem, National Center for Advancing Translational Sciences (NCATS)
